Data published in PubChem BioAssay.

These molecules were tested against Alpha-bungarotoxin (Bungarus multicinctus) (UniProt P60615) (assay: alpha-bungarotoxin binders on microarray, profiling panel, artefact control for SMM control protein annotation, biochemical, small-molecule microarray, Alexa647 label, 635/667 nm fluorescence (AID 1117)). Settings: alpha-BTX-A647 binding fluorescence, higher = more signal.
Sequence of Alpha-bungarotoxin (Bungarus multicinctus) (P60615 whole entry, looked up): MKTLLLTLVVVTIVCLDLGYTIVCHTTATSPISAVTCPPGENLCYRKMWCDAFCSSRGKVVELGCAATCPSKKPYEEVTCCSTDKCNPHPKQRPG

Structure (SMILES)	composite z-score
COCCCNC(=O)[C@@]1(Sc2ccc(C)cc2)CC(=O)N(C2CCCCC2)[C@@H]1c1ccc(CO)cc1I	1.99
[N-]=[N+]=NCc1ccccc1C[C@]1(C(=O)O)COC(c2ccc(OCCCO)cc2)=N1	-0.711
COC(=O)[C@@]1(Cc2ccc(OC)cc2)[C@H]2c3cc(C(=O)N(C)C)n(Cc4ccsc4Br)c3C[C@H]2CN1C(=O)c1ccccc1	0.177
CCCCC(=C=CC[C@@H](O)c1ccc(OCCO)cc1)C[C@@H](O)c1ccccn1	0.0829
O=C1NC(=O)C2C1C=CC(C(O)c1cccc(O)c1)N2Nc1ccc(Cl)cc1Cl (configuration not stated)	0.369
[N-]=[N+]=NCc1ccccc1C[C@]1(C(=O)NCc2ccccc2)N=C(c2ccc(OCCCO)cc2)O[C@H]1c1ccccc1CN=[N+]=[N-]	1.87
O=C1O[C@H](c2ccccc2)[C@H](c2ccccc2)N2[C@H]1[C@@H](C(=O)N1CCN(c3ncccn3)CC1)[C@]1(C(=O)Nc3ccccc31)[C@H]2c1ccc(O)cc1	0.593
COC(=O)[C@@]1(Cc2ccc(F)cc2)[C@H]2c3cc(C(=O)N4CCCC4)n(CCO)c3C[C@H]2CN1C(=O)c1ccccc1	-0.063
O=C1NC(=O)C2C1C=CC(C(O)c1ccc(F)cc1)N2Nc1ccccn1 (configuration not stated)	0.349
CC[C@H](C)C(=O)O[C@H]1CC[C@]2(C)C3=C(CCC2C1(C)C)[C@]1(C)CC[C@H]([C@H](C)CCCC(C)C)[C@@]1(C)CC3 (some centres not stated)	0.332
CCCC[C@H]1OB(O)C[C@H]2C1=C(COC)C[C@H]1C(=O)C=CC(=O)[C@H]12	0.567
CCCCCCCCCCC(O)C1C=CC2C(=O)N(C)C(=O)C2N1N1CCCCC1 (configuration not stated)	-1.09
